Among the data in PubChem BioAssay AID488857 (Sanford-Burnham Center for Chemical Genomics, 2010) are inhibition values, retold here.

SMILES strings stand for the structures. The campaign covered roughly 1,400 compounds. About 560 (40%) were called active.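 How the source made its calls: active means mean inhibition over duplicate tests at 10 µM above 50%; inactive means the rest.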 So high a share suggests a set chosen from earlier hits. Some of the results follow.

One may read the inhibition as the relative decrease from the control value, in per cent.

This experiment can be described thus: ASC/caspase-1 reporter retest in S. cerevisiae at one dose, specificity check for NALP1 project (AID 488857). The conditions noted are these: S. cerevisiae ASC/Caspase-1, beta-galactosidase luminescence, 24 h; at 10 µM; hits give high values.
Regarding `O=C1c2ccccc2C(=O)c2cc(NC(=O)C3CC3)ccc21`, the inhibition was 51.6% (active).

For `CCC(C)C(=O)N1c2ccccc2C(=C2SC(C(=O)OC)=C(C(=O)OC)S2)C(=S)C1(C)C` (stereo not given), the inhibition was 51.8% (active).

Regarding `Clc1ccc(CO/N=C2\CCCc3nonc32)c(Cl)c1`, the inhibition was 52.5% (active).

As for `COc1ccc(N2CCN(CCNC(=O)Nc3ccc(Cl)cc3)CC2)cc1`, the inhibition was 39.5% (inactive).

Turning to `COC(=O)c1cc(=O)n(-c2ccc(F)cc2)c(=Nc2ccc(F)cc2)s1`, the inhibition was 39.8% (inactive).

`CCn1nccc1C(=O)Nc1ccc(Cl)cn1`: the inhibition is 34.9% (inactive).

As to `N#Cc1cccc(N=Cc2c(O)ccc3ccccc23)c1`, the inhibition is 30.4% (inactive).

`COc1ccnc(N2CCN(c3ccccc3)CC2)c1C#N`: the inhibition is 56.4% (active).

For the compound `CC1CCN(CCOc2ccc(OCc3ccccc3)cc2)CC1`, the inhibition is 59.3% (active).

Regarding `Cc1nn(-c2ccccc2)c(Cl)c1/C=C(\C#N)C(=O)NC(C)C`, the inhibition is 68.6% (active).

`CCCCCOc1ccc(Cn2ccnc2)cc1[N+](=O)[O-]`: the inhibition was 64% (active).

For `O=C(CCN1CCc2ccccc2C(c2ccccc2)C1)c1ccc2c(c1)OCCO2` (stereo not given), the inhibition was 24.4% (inactive).

On to `Cc1c(N)c(C(C)(C)C)cc(C(C)(C)C)c1[N+](=O)[O-]`, for which the inhibition was 35.1% (inactive).

For `O=C(CCl)Nc1cc(-c2ccccc2)nn1-c1ccccc1`, the inhibition is 78.5% (active).

As for `Cc1cc(C)c(S(=O)(=O)Nc2ccc(OCC(=O)O)cc2)c(C)c1`, the inhibition was 29.1% (inactive).

Turning to `O=C(Cc1coc2cc3c(cc12)CCC3)NCC1(N2CCCCC2)CCCCC1`, the inhibition was 45% (inactive).

As for `OC(CSc1c(Cl)cccc1Cl)CN1CCN(c2ccccc2F)CC1` (stereo not given), the inhibition is 50.8% (active).

`CC(C)c1nc2sc3c(=O)[nH]c(=S)[nH]c3c2c2c1CCC2`: the inhibition is 32% (inactive).

With `O=C(NCc1cccnc1)C1CCN(S(=O)(=O)c2cccnc2)CC1`, the inhibition is 42.8% (inactive).

With `Cc1ccc(/C(N)=N/OC(=O)c2cccs2)cc1`, the inhibition is 69.2% (active).

Turning to `O=[N+]([O-])c1ccc2nc(-c3ccccn3)[nH]c2c1`, the inhibition was 70% (active).

As to `O=C(CCc1nc2ccccc2s1)Nc1ccccc1`, the inhibition was 80.2% (active).

For the compound `C=C1SC(Nc2c(C)cccc2C)=NC12CCCCC2`, the inhibition was 47.3% (inactive).

In the case of `O=C(O)/C=C/C(=O)OC1CC2CCC1C2` (stereo not given), the inhibition was 23.1% (inactive).

Take `Cc1noc(C)c1S(=O)(=O)N1CCC(C(=O)N2CCC(N3CCCCC3)CC2)CC1`: the inhibition was 23.3% (inactive).

Turning to `Cc1cc(C)cc(OCc2nnc(SCC(=O)OC(C)C)o2)c1`, the inhibition is 61.5% (active).

In the case of `COc1ccc(C(=O)O/N=C(\N)Cc2ccc(Cl)cc2Cl)cc1OC`, the inhibition is 72.4% (active).

Regarding `CCOc1ccc(C(=O)Nc2ccc(-c3nc4ccccc4[nH]3)cc2)cc1[N+](=O)[O-]`, the inhibition was 39.4% (inactive).

`CN1CCN(S(=O)(=O)c2ccc(NC(=S)NC(=O)C(C)(C)C)cc2)CC1`: the inhibition was 31.6% (inactive).

Regarding `COc1ccc(N=c2cc(-c3ccc(OC)cc3)oc3ccccc23)cc1`, the inhibition is 54.5% (active).

As for `CCN(CC)CCCOc1ccc(Cl)c(Cl)c1`, the inhibition was 39.4% (inactive).

For `Cc1cccc(NC2=C(Cl)C(=O)OC2NC(=O)c2ccccc2)c1` (stereo not given), the inhibition was 23.1% (inactive).

Take `CC(NC(=O)c1ccc(F)cc1)C(=O)NC1=NCCS1` (stereo not given): the inhibition is 38.4% (inactive).

Consider `CC1=NN(c2ccc(C)cc2C)C(=O)C1C(c1cccc(O)c1)C1C(=O)N(c2ccc(C)cc2C)N=C1C` (stereo not given), for which the inhibition is 43.8% (inactive).

Take `CC12CCC(C(=O)O)(C/C1=N\O)C2(C)C` (stereo not given): the inhibition was 21% (inactive).

Turning to `COc1ccc2cc(/C=N/O)c(Cl)nc2c1`, the inhibition is 55% (active).

As to `O=C(O)[C@@H](c1ccccc1)N1Cc2ccccc2C1=O`, the inhibition was 22.6% (inactive).

`CN(Cc1ccccc1)C(=O)c1ccc([N+](=O)[O-])o1`: the inhibition is 41.7% (inactive).

With `Cc1cccc(N/C=C/C(=C(C#N)C#N)N(C)C)c1`, the inhibition was 38.1% (inactive).

Regarding `CC(C)NC(=O)CSc1nc(-c2ccccc2)cs1`, the inhibition was 52% (active).

With `O=C(c1cccc(F)c1)N1CCN(c2cc(N3CCCCC3)c(F)cc2[N+](=O)[O-])CC1`, the inhibition is 49.4% (inactive).

For `CCCCC(CC(O)COCCC)c1n[nH]c(=S)n1-c1ccccc1` (stereo not given), the inhibition was 42% (inactive).

On to `O=C1C=CC(=O)N1CCNc1ncc(C(F)(F)F)cc1Cl`, for which the inhibition was 44% (inactive).

With `Cc1ccc(CN2CCN(/N=C/c3cccs3)CC2)cc1`, the inhibition is 28.2% (inactive).

Consider `CCOC(=O)c1ccc(NC(=O)CC2Sc3ncnn3C2=O)cc1` (stereo not given), for which the inhibition was 64.7% (active).

Regarding `c1cc2c3c(cccc3c1)NC1(CCCCCC1)N2`, the inhibition is 19.9% (inactive).

As for `O=C(Oc1ccc(/C=N/NC(=O)c2ccccc2O)cc1)c1ccccc1`, the inhibition is 34.4% (inactive).

In the case of `COc1ccc2c(c1)CC/C(=C/c1ccco1)C2=O`, the inhibition was 68.5% (active).

Take `CCc1cccc(CC)c1NC(=S)NCCc1c(C)[nH]c2ccccc12`: the inhibition was 50.6% (active).

Regarding `Cc1ccc(S(=O)(=O)NC2=NCN(CCOC(=O)c3ccc([N+](=O)[O-])cc3)CN2)cc1`, the inhibition is 14.1% (inactive).

For the compound `Cc1ccccc1Nc1cc(C)c2c(O)cccc2n1`, the inhibition was 77.8% (active).

Regarding `Nc1ccc2c(c1)C/C(=C/c1ccco1)C2=O`, the inhibition was 21.8% (inactive).

Take `COc1ccc(/C=C/C(=O)Nc2ccc3c(c2)CCC3)cc1OC`: the inhibition was 86.2% (active).

With `Cc1ccc2nc(-c3ccc(NC(=O)CN(c4ccccc4C)S(C)(=O)=O)cc3)sc2c1`, the inhibition is 44.1% (inactive).

`Nc1c2c(nc3sc4c(c13)CCCCC4)CCCCC2`: the inhibition was 69% (active).

On to `CCOc1cc(C(=O)OCC(=O)Nc2ncc(Cl)c(C)c2Cl)ccc1OCC(=O)N1CCOCC1`, for which the inhibition is 33.8% (inactive).

Take `Cc1cccc(/C(N)=N/OC(=O)c2ccc(Cl)cc2Cl)c1`: the inhibition was 32.9% (inactive).

Regarding `O=C1CC(c2cccc(Cl)c2)CC(O)=C1C=Nc1cccc(Cl)c1` (stereo not given), the inhibition was 53.5% (active).

With `Cc1ccc(OC(=S)Nc2ccc(O)cc2)cc1`, the inhibition is 88.4% (active).

`CCOc1ccc(NC(=O)/C=C/c2ccccc2)c([N+](=O)[O-])c1`: the inhibition is 29.2% (inactive).

With `CC(=O)Nc1sc2c(c1-c1nc3ccccc3s1)CCN(C(C)C)C2`, the inhibition is 98% (active).

`CCN1CCN(C(=O)N[C@@H](C(=O)N[C@@H]2C(=O)N3[C@@H]2SC(C)(C)[C@@H]3C(=O)O)c2ccccc2)C(=O)C1=O`: the inhibition was 39.1% (inactive).

Regarding `CC[n+]1c(/C=C/N(C)c2ccccc2)n(-c2ccccc2)c2ccc(-c3nc4ccccc4s3)cc21`, the inhibition is 64.5% (active).

As to `C/C(=N\NC(=O)c1csc(C)c1C)c1ccc(Cl)s1`, the inhibition was 59.2% (active).

For the compound `COc1ccc(OCC(=O)NC(=S)N2CCCc3ccccc32)cc1`, the inhibition was 37.9% (inactive).
